Records with an inconclusive call do not appear. Calls of active or inactive are those of the source. Calls come from the whole dose curve; as a rule, active = well fitted cell-killing curve with a large enough effect; inconclusive = small, poorly fitted or top-dose-only effect; inactive = no such curve, though single readings can be large or run the other way.
test: qHTS of pediatric cancer cell lines to identify multiple opportunities for drug repurposing: Primary screen for NB1643 cells (AID 1347099); settings: NB1643 neuroblastoma viability, CellTiter-Glo luminescence, 48 h; series mostly up to 46 µM; activity change, negative = cytotoxic: at the top concentration; note: nearly all actives have a fitted effect of over 50% in size
From the text: Drug repurposing or repositioning has been offered as a strategy for drug development in oncology programs. This approach has special potential for childhood cancers and other rare or orphan diseases, where the expected return on new drug development has been a disincentive to pharmaceuticals. […] In this project we exploit the poly-pharmacology of drugs to discover new indications via phenotypic screening of a panel of 19 well-characterized cell lines derived from solid tumors seen in children and adolescents. The goal is to identify approved drugs with previously unrecognized anticancer properties that has the potential to reveal new mechanisms and biological processes involved in carcinogenesis or drug resistance. We employed a titration-based paradigm (quantitative high-throughput screening or qHTS), where all compounds were tested at multiple concentrations for their effect on cell viability. Concentration-response curves (CRCs) were derived directly from the primary screen, and both potency and efficacy values were used to identify compounds with robust bioactivity profiles. We screened the NIH Chemical Genomics Center (NCGC) Pharmaceutical Collection (NPC) and Mechanism Interrogation Plate (MIPE) small molecule collections of approved and investigational compounds against these cell lines; and measured metabolically active cells after 48 hours of compound treatment as a proxy for cell viability. […] Assay Submitter: Nathalia J. Martinez, National Center for Advancing Translational Sciences, National Institutes of Health, Rockville, MD, USA; email: natalia.martinez@nih.gov Shen, M et al. Quantitative high-throughput phenotypic screening of pediatric cancer cell lines identifies multiple opportunities for drug repurposing. Oncotarget 2017 Dec 19;9(4):4758-4772. PMID 29435139.
The cells were obtained from University of North Carolina (UNC), Pediatric Preclinical Testing Program (PPT), and Coriell Institute (CI). qHTS cell viability assay: Cells were assayed in growth media at a density of 500-1,000 cells/well. Five microliters of cells were dispensed into 1,536-well, white, solid-bottom, TC-treated plates (Greiner Bio One) using a multidrop dispenser and incubated at 37 degrees C, 5% CO2, under a humidified atmosphere for 5 hours. Twenty-three nanoliters of compounds and controls (neutral control DMSO or positive control bortezomib at final concentration of 2.3 µM) were subsequently transferred by Kalypsys pintool. For primary screens, the MIPE collection was tested at 11-point dilutions (final concentrations range from 0.78 nM to 46 µM) and the NPC collection at 8-point dilutions (final concentrations range from 0.59 nM to 46 µM). Compounds tested in follow-up screens were assayed at 11-point dilutions. Cells were incubated for 48 hours, followed by addition of 3 µL of CellTiter-Glo (Promega). After a 15 min incubation at room temperature, samples were analyzed for luminescence intensity using a ViewLux High-throughput CCD imager equipped with clear filters.

Structure (SMILES) | activity change, negative = cytotoxic
CCC1Nc2cc(Cl)c(S(N)(=O)=O)cc2S(=O)(=O)N1 (stereo not given) | -1.07% (inactive)
COC(=O)C(c1ccccc1Cl)N1CCc2sccc2C1 (stereo not given) | 18.4% (inactive)
C/C=C/c1ccc(O)c(OC)c1 | -0.264% (inactive)
CC(=O)Nc1ncc([N+](=O)[O-])s1 | 5.74% (inactive)
CCCCOC(=O)CC(CC(=O)OCCCC)(OC(C)=O)C(=O)OCCCC | 17.6% (inactive)
CN1CCC(OC(c2ccccc2)c2ccccc2)CC1 | 2.52% (inactive)
COc1cc(C(=S)N2CCOCC2)ccc1O | -11.2% (inactive)
CCN[C@@H]1C[C@H](N)[C@@H](OC2OC(CN)=CCC2N)[C@H](O)[C@H]1O[C@H]1OC[C@](C)(O)[C@H](NC)[C@H]1O (stereo not given in full) | 4.64% [at 0.597 µM] (inactive)
COc1ccc2c(c1)c1c3n2CCN(C)C3=NCC1 | 0% (inactive)
CCCCC(CC)COC(=O)/C=C/c1ccc(OC)cc1 (stereo not given) | 17.2% (inactive)
CC(C)CCCC(C)N (stereo not given) | 2.06% (inactive)
O=C1OC2(c3ccccc31)c1cc(Br)c(O)c(Br)c1Oc1c2cc(Br)c(O)c1Br | -5.89% (inactive)
CCCN(CCC)S(=O)(=O)c1ccc(C(=O)O)cc1 | 7.88% (inactive)
CCC1NC(=O)c2cc(S(N)(=O)=O)c(Cl)cc2N1 (stereo not given) | 7.36% (inactive)
CC(C)(Cc1c[nH]c2ccccc12)NCC(O)COc1ccccc1C#N (stereo not given) | 7.39% (inactive)
O=C1[C@H](CC[C@H](O)c2ccc(F)cc2)[C@@H](c2ccc(O)cc2)N1c1ccc(F)cc1 | -12.4% (inactive)
CCOc1cc(OCC)c(C(=O)CCC(=O)O)cc1OCC | 14.9% (inactive)
C[C@@H](O)[C@H]1C(=O)N2C(C(=O)O)=C([C@H]3CCCO3)S[C@H]12 | 20.9% (inactive)
CCCCCCCCCCCCCCCC(=O)O | 19% (inactive)
O=C(Nc1ccccc1)OCC(CN1CCCCC1)OC(=O)Nc1ccccc1 (stereo not given) | -4.18% (inactive)

Structure (SMILES) | activity change, negative = cytotoxic
C#C[C@]1(O)CC[C@H]2[C@@H]3[C@H](C)CC4=C(CCC(=O)C4)[C@H]3CC[C@@]21C | -10.4% (inactive)
CC[N+](C)(CC)CCOC(=O)C(O)(c1ccccc1)C1CCCCC1 (stereo not given) | 6.48% (inactive)
CCOC(=O)Nc1ccc2c(c1)N(C(=O)CCN1CCOCC1)c1ccccc1S2 | -20.8% (inactive)
CC(=O)OCC(=O)[C@H]1CC[C@H]2[C@@H]3CCC4=CC(=O)CC[C@]4(C)[C@H]3CC[C@]12C | 9.87% (inactive)
O=C1OC(CN2CCOCC2)CN1/N=C/c1ccc([N+](=O)[O-])o1 (stereo not given) | 1.67% (inactive)
N=C(N)N1CCc2ccccc2C1 | -5.24% [at 4.84 µM] (inactive)
C#C[C@]1(O)CC[C@H]2[C@@H]3CCC4=Cc5oncc5C[C@]4(C)[C@H]3CC[C@@]21C | 8.37% (inactive)
CN1CCN(c2cc3c(cc2F)c(=O)c(C(=O)O)cn3-c2ccc(F)cc2)CC1 | -4.88% (inactive)
CCCCN=C(N)N=C(N)N | 3.58% (inactive)
OC[C@H]1O[C@@H](Oc2ccc(O)cc2)[C@H](O)[C@@H](O)[C@@H]1O | 4.03% (inactive)
O=C(O)C(Cc1cc(I)c(O)c(I)c1)c1ccccc1 (stereo not given) | -1.69% (inactive)
C#C[C@]1(O)CC[C@H]2[C@@H]3CCc4cc(OC)ccc4[C@H]3CC[C@@]21C | 23.4% (inactive)
Cc1c(-c2ccccc2)oc2c(C(=O)OCCN3CCCCC3)cccc2c1=O | -6.56% (inactive)
CCN1CCN(C(=O)N[C@@H](C(=O)N[C@@H]2C(=O)N3C(C(=O)O)=C(CSc4nnnn4C)CS[C@H]23)c2ccc(O)cc2)C(=O)C1=O | 5.59% (inactive)
C=C1c2cccc(O)c2C(O)=C2C(=O)[C@]3(O)C(O)=C(C(N)=O)C(=O)[C@@H](N(C)C)[C@@H]3[C@@H](O)[C@H]12 | 3.49% (inactive)
COc1ccc(C(=O)c2ccccc2)c(O)c1 | -4.49% (inactive)
N[C@H](C(=O)O)[C@@H](O)c1ccc(O)c(O)c1 | 14.3% (inactive)
CCCCCCCCOc1ccc(C(=O)c2ccccc2)c(O)c1 | 9.07% (inactive)
COc1ccc(C(Cl)=C(c2ccc(OC)cc2)c2ccc(OC)cc2)cc1 | -13.6% (inactive)
CC(C)(C)NC[C@H](O)COc1cccc2c1CCCC2=O | -8.48% (inactive)

— PubChem BioAssay (NCATS)
